Assay outcomes (PubChem BioAssay)
This is a sample that favours compounds with a hit; in the whole collection about 32% have one here.
PostGolgi yeast = growth inhibition of a yeast mutant, post-Golgi transport screen; post-Golgi transport phenotypic cell assay; inhibition, % at 10 µM; 0.9% of 98,000 active; AID 739;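 also: yeast cells grown in 1536-well plates; yeast grown about 18 h at 30C before absorbance read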
PostGolgi ctrl = inhibits growth of the yeast control strain; efflux-deficient yeast background strain, growth absorbance A615, 16 h; inhibition, % at 10 µM; 5% of 98,000 active
CYP2C9 activ = increases human cytochrome P450 2C9 activity; P11712; recombinant CYP2C9, luciferin-H conversion, luminescence; stronger effect = higher value; factor 1 = untreated enzyme, 0 = blocked; activation factor at 5 µM; 1.4% of 96,000 active; AID 1024;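 active = activation factor of 2 or more for CYP2C9 at a 5 µM dose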;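 also: 0 = sulfaphenazole-blocked wells and 1 = vehicle-only wells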
CYP2C19 activ = increases human CYP2C19 enzyme activity; P33261; recombinant CYP2C19, luciferin-H EGE luminescence; stronger effect = higher value; 0 = fully inhibited enzyme, 1 = untreated enzyme; activation factor at 5 µM; 96,000 tested, under 10 active;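 active = activation factor of at least 2 at 5 µM in the primary screen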;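 also: 0 = wells with 2.5 mM tranylcypromine and 1 = vehicle-only wells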
Target sequence (P33261 whole entry, looked up): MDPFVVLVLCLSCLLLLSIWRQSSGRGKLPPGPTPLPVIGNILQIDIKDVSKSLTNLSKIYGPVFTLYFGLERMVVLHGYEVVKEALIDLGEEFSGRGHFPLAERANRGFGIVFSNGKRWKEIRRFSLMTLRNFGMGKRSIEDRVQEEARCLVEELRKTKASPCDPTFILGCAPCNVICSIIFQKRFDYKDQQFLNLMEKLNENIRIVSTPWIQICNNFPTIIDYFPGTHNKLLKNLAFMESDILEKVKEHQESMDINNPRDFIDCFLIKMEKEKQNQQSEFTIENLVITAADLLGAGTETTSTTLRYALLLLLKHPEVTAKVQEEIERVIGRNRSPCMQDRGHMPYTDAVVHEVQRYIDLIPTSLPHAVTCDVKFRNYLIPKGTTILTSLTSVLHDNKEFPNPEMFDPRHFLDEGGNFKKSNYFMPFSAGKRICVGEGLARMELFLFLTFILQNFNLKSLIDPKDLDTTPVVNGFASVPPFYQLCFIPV
CYP2C9 inh = blocks human cytochrome P450 2C9; P11712; CYP2C9 Supersomes, luciferin-H conversion, luminescence; inhibition, % at 5 µM; 20% of 96,000 active; AID 777;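 active = blocking of liver enzyme CYP2C9 beyond about 50% at 5 µM, limit read from the data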
CYP2C19 inhib = blocks human cytochrome P450 2C19 | P33261 | CYP2C19 Supersomes, luciferin-H EGE luminescence, 30 min | inhibition, % at 5 µM | 21% of 96,000 active | AID 778;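 active = CYP2C19 inhibition above a set limit at 5 µM in the primary screen, cut at about 50% in these data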;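 also: plate controls were negative control wells for no effect and 2.5 mM tranylcypromine positive control for full effect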
Starred values were filed as active, the others as inactive; x = no result given. Rule as the data show it, unless noted: active = inhibition above about 30%; inactive = the rest.

SMILES	PostGolgi yeast	PostGolgi ctrl	CYP2C9 activ	CYP2C19 activ	CYP2C9 inh	CYP2C19 inhib
CCOC(=O)c1c(C2COc3ccccc3O2)csc1N (stereo not given)	7.5	21.7	0.2	0.1	79.6*	90.7*
Cc1nnc(SCC(=O)N(Cc2ccccc2)C(C)C)n1-c1ccccc1	-2.5	17.9	0.6	0.9	36.1	8.8
Cc1cc(NS(=O)(=O)c2ccc(NC(=O)c3cc4ccccc4o3)cc2)nc(C)n1	2.9	4.9	0.7	1	30.9	4.5
CCOC(=O)c1c(NC(=O)CSc2nnc(-c3cccc(C)c3)n2CC)sc(C(C)=O)c1C	-1.3	9.2	0.1	0.5	94.3*	45.1
CCc1nn(-c2ccccc2)c2c1-c1cc(OC)c(OC)cc1C1(N2)C(=O)Nc2ccccc21 (stereo not given)	23.9	5.8	0.2	0.8	82.1*	19.1
O=C(O)CCC(=O)N1CCc2cc(S(=O)(=O)Nc3ccc4c(c3)OCCO4)ccc21	2.4	13.7	0.8	0.8	24.1	19.1
N#CCCN1CCN(Cn2c3ccccc3c3ccccc32)CC1	8.0	13.8	1.2	0.6	-19.5	39.9
Cc1ccc2oc(=O)n(CCOc3ccccc3Cl)c2c1	-8.0	27.8	1.1	1.1	-7.9	-5.4
COc1cc(OC)c(C2C(C(=O)Nc3ccc(C)cc3C)=C(C)Nc3ncnn32)cc1OC (stereo not given)	5.2	28.8	1.2	1.1	-22.3	-11.1
Cn1c(SCC(=O)N2CCN(S(=O)(=O)c3ccc(Cl)cc3)CC2)nc2ccccc21	-7.6	6.1	2*	0.4	-103.2	57.6*
COc1ccc(CC(=O)Nc2nc3ccccc3s2)cc1S(=O)(=O)N1CCOCC1	-10.2	-9.1	0.4	0.2	64.1*	76.3*
CC(C)=CC(=O)OCC(=O)Nc1nc(C)c(Cl)cc1Cl	-0.8	-4.2	0.6	0.2	42.1	83.0*
Cc1onc(-c2ccccc2Cl)c1C(=O)Nc1nnc(Cc2ccc(Cl)cc2)s1	-2.9	14.8	0.1	0.9	87.9*	9.5
CCOc1ccccc1-c1cc(C(=O)N/N=C/c2ccc3c(c2)OCO3)c2ccccc2n1	52.8*	91.6*	0.1	0.5	91.2*	50.2*
Clc1cc(NCc2cccs2)ccc1N1CCOCC1	-7.7	-1.6	0.2	0.1	80.8*	93.8*
Nc1nc(CN2CCN(c3ccccc3)CC2)nc(N2CCCc3ccccc32)n1	13.4	4.7	0.4	0.4	59.7*	62.3*
CCOC(=O)CSc1nnc([C@H](C)NC(=O)OC(C)(C)C)o1	8.2	6.1	1.1	0.9	-9.0	11.6
CC(=O)c1c(C)n(C)c2ccc(OC(=O)c3ccco3)cc12	-7.0	0.3	0.8	0.8	22.7	24.5
CC(NC(=O)CSc1nnc(-c2cccc(S(=O)(=O)N3CCCCC3)c2)o1)C12CC3CC(CC(C3)C1)C2 (stereo not given)	2.2	6.8	0.1	0.3	91.4*	68.1*
CN(C)c1ccc(C2NCCS2)cc1 (stereo not given)	16.2	-3.9	0.9	0.8	6.9	16.9
CCOc1cc(C(=O)Nc2cccc3ncccc23)cc(OCC)c1OCC	19.5	0.6	0.8	0.9	16.2	10.9
CCC(c1nnnn1Cc1ccco1)N1CCN(c2cc(Cl)ccc2C)CC1 (stereo not given)	4.3	56.5*	0.4	0.8	58.9*	19.4
O=c1oc(-c2ccccc2F)nc2c1cnn2-c1ccccc1	-2.0	21.0	1	0.9	3.4	9.0
COc1cc2c(cc1OC)C1(Nc3c-2c(C)nn3-c2ccccc2)C(=O)Nc2ccccc21 (stereo not given)	5.3	0.8	0.3	0.9	65.7*	10.6
CCCC(=O)NC(=S)Nc1ccccc1OC	3.0	-1.7	0.8	0.7	21.4	25.4
SMILES	PostGolgi yeast	PostGolgi ctrl	CYP2C9 activ	CYP2C19 activ	CYP2C9 inh	CYP2C19 inhib
O=C(COC(=O)c1cccs1)NC1CCCCC1	-5.1	6.6	0.8	0.1	17.5	92.1*
CCCCC1(Cc2cccc([N+](=O)[O-])c2)C(=O)N(c2ccccc2)N(c2ccccc2)C1=O	1.9	21.1	0.2	0.2	80.5*	79.6*
COC(=O)c1ccc(NS(=O)(=O)c2ccc(SC)cc2)cc1	10.7	2.8	0.9	1.1	7.3	-13.7
Oc1ccccc1-c1n[nH]c(=S)n1Cc1ccco1	0.5	-11.0	1.1	0.8	-10.4	17.5
CCOc1nc(C)nc(NC(=O)NS(=O)(=O)c2ccccc2Cl)n1	-3.3	10.1	1.1	1	-5.5	-2.7
CC(=O)C1=C(C)NC(SCC(=O)c2ccccc2)=C(C#N)C1CC(C)C (stereo not given)	-0.8	10.4	0.4	0.6	59.0*	41.9
